Measured values: PubChem BioAssay AID1159580 (chemical genetic matrix, 2015)
Values joined by “and” are separate entries in the source; they are usually repeats but may differ in a detail not shown here. Equal entries are not always repeated. The campaign covered roughly 5,500 compounds. About 2,000 (36%) were called active. About 18% were inconclusive and are not listed. No stated cut-off is given here; in the data, active means normalized growth mostly below about 0.91 (no sharp cut-off); inconclusive means no clear call, values can overlap the other calls; inactive means mostly above about 0.92. The list shows a part of the results.

Assay: chemical genetic growth profiling, strain panel (AID 1159580);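 further: tested at 20 µM; growth read once vehicle control cultures reached saturation at 30 °C; 1 = growth at the plate median or of vehicle wells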
Conditions: S. cerevisiae deletion strains, growth OD

Measured: normalized growth

O=c1oc2c(O)c(O)cc3c(=O)oc4c(O)c(O)cc1c4c23
0.41 (active) and 0.994 (inactive): locus YHR030C, strain SLT2, stronger effect = lower value
inactive: locus YBR021W, strain FUR4, stronger effect = lower value 0.907 | locus YBR171W, strain sec66, stronger effect = lower value 0.938 | locus YDL005C, strain med2, stronger effect = lower value 0.986 | locus YDR001C, strain nth1, stronger effect = lower value 0.96 | locus YDR195W, strain ref2 0.876 | locus YEL061C, strain CIN8 (second series), stronger effect = lower value 0.917 | locus YER110C, stronger effect = lower value 0.971 | locus YGL078C, strain dbp3, stronger effect = lower value 0.976 | locus YGL227W, strain vid30, stronger effect = lower value 1 | locus YGL240W, strain doc1, stronger effect = lower value 0.923 | locus YHR079C, strain IRE1, stronger effect = lower value 0.978 | locus YHR094C, strain hxt1, stronger effect = lower value 0.964 | locus YIL125W, strain kgd1, stronger effect = lower value 0.956 | locus YJL115W, strain asf1, stronger effect = lower value 0.912 | locus YJL129C, strain trk1, stronger effect = lower value 0.898 | locus YJR066W, strain TOR1, stronger effect = lower value 0.974
active: locus YAL013W, strain DEP1, stronger effect = lower value 0.55 | locus YAL021C, strain ccr4, stronger effect = lower value 0.352 | locus YAL026C, strain drs2, stronger effect = lower value 0.545 | locus YAL030W, strain snc1, stronger effect = lower value 0.817 | locus YBL061C, strain skt5, stronger effect = lower value 0.591 | locus YBR009C, strain hhf1, stronger effect = lower value 0.754 | locus YBR023C, strain chs3, stronger effect = lower value 0.533 | locus YBR229C, strain ROT2, stronger effect = lower value 0.903 | locus YBR231C, strain swc5, stronger effect = lower value 0.53 | locus YBR279W, strain paf1, stronger effect = lower value 0.699 | locus YCL011C, strain gbp2, stronger effect = lower value 0.745 | locus YCL016C, strain dcc1, stronger effect = lower value 0.722 | locus YCL029C, strain bik1, stronger effect = lower value 0.502 | locus YCL061C, strain MRC1, stronger effect = lower value 0.84 | locus YCL069W, strain vba3, stronger effect = lower value 0.855 | locus YCR088W, strain abp1, stronger effect = lower value 0.895 | locus YDL035C, strain GPR1, stronger effect = lower value 0.681 | locus YDL040C, strain nat1, stronger effect = lower value 0.868 | locus YDL074C, strain BRE1, stronger effect = lower value 0.541 | locus YDL101C, strain DUN1, stronger effect = lower value 0.598 | locus YDL185W, strain tfp1, stronger effect = lower value 0.835 | locus YDL192W, strain arf1, stronger effect = lower value 0.558 | locus YDR069C, strain doa4, stronger effect = lower value 0.521 | locus YDR101C, strain arx1, stronger effect = lower value 0.749 | locus YDR137W, strain rgp1, stronger effect = lower value 0.496 | locus YDR150W, strain NUM1, stronger effect = lower value 0.778 | locus YDR159W, strain sac3, stronger effect = lower value 0.738 | locus YDR162C, strain NBP2, stronger effect = lower value 0.661 | locus YDR297W, strain sur2, stronger effect = lower value 0.746 | locus YDR318W, strain mcm21, stronger effect = lower value 0.651 | locus YDR334W, strain swr1, stronger effect = lower value 0.574 | locus YDR335W, strain msn5, stronger effect = lower value 0.784 | locus YDR388W, stronger effect = lower value 0.538 | locus YDR392W, strain spt3, stronger effect = lower value 0.695 | locus YDR502C, strain sam2, stronger effect = lower value 0.561 | locus YEL003W, strain gim4, stronger effect = lower value 0.697 | locus YEL037C, strain rad23, stronger effect = lower value 0.767 | locus YEL061C, strain CIN8, stronger effect = lower value 0.753 | locus YER015W, strain faa2, stronger effect = lower value 0.583 | locus YER016W, strain bim1, stronger effect = lower value 0.818 | locus YER111C, strain swi4, stronger effect = lower value 0.436 | locus YER155C, strain BEM2 (second series), stronger effect = lower value 0.745 | locus YER155C, strain BEM2, stronger effect = lower value 0.74 | locus YER167W, strain BCK2, stronger effect = lower value 0.799 | locus YFR010W, strain ubp6, stronger effect = lower value 0.713 | locus YGL086W, strain mad1, stronger effect = lower value 0.583 | locus YGL167C, strain pmr1, stronger effect = lower value 0.653 | locus YGL173C, strain kem1, stronger effect = lower value 0.417 | locus YGL248W, strain PDE1, stronger effect = lower value 0.649 | locus YGL253W, strain hxk2, stronger effect = lower value 0.768 | locus YGR078C, strain PAC10, stronger effect = lower value 0.616 | locus YGR135W, strain pre9, stronger effect = lower value 0.559 | locus YGR252W, strain gcn5, stronger effect = lower value 0.588 | locus YHR013C, strain ard1, stronger effect = lower value 0.563 | locus YHR027C, strain rpn1, stronger effect = lower value 0.539 | locus YHR079C, strain IRE1 (second series), stronger effect = lower value 0.824 | locus YHR129C, strain ARP1, stronger effect = lower value 0.603 | locus YHR142W, strain chs7, stronger effect = lower value 0.563 | locus YHR200W, strain rpn10, stronger effect = lower value 0.712 | locus YIL066C, strain RNR3, stronger effect = lower value 0.669 | locus YIL073C, strain SPO22, stronger effect = lower value 0.546 | locus YIR030C, strain dcg1, stronger effect = lower value 0.776 | locus YJL092W, strain hpr5, stronger effect = lower value 0.861 | locus YJL095W, strain BCK1 (second series), stronger effect = lower value 0.675 | locus YJL134W, strain LCB3, stronger effect = lower value 0.823 | locus YJL154C, strain vps35, stronger effect = lower value 0.864 | locus YJL164C, strain tpk1, stronger effect = lower value 0.679 | locus YJL166W, strain qcr8, stronger effect = lower value 0.73 | locus YJL168C, strain set2, stronger effect = lower value 0.898 | locus YJL187C, strain SWE1 (second series), stronger effect = lower value 0.493 | locus YJL187C, strain SWE1, stronger effect = lower value 0.742 | locus YJR043C, strain POL32, stronger effect = lower value 0.596
0.28 (active) and 0.983 (inactive): locus YJL095W, strain BCK1, stronger effect = lower value
